Laboratory results as given in PubChem BioAssay AID493014 (National Center for Advancing Translational Sciences (NCATS), 2011).
The whole screen tested about 340,000 compounds, of which about 170 (0.05%) were called active. Inconclusive results (about 26%) are left out. Calls follow the shape of the dose curve; as a rule, active = well fitted inhibition curve with a large enough effect in the signal ratio, with a control signal flat (not every such curve was filed as active); inconclusive = small, poorly fitted or top-dose-only effect, or effect the other way, or a change in a side signal; inactive = flat fitted curve, though single readings scatter; the % refers to the signal ratio. Many of the other results were omitted from the sample, so actives are more common in it than they were.

Assay: qHTS Assay to Find Inhibitors of Chronic Active B-Cell Receptor Signaling
Conditions: ABC-DLBCL IkBa-CBG/CBR reporter, luminescence ratio, 4 h; series mostly up to 46.1 µM
Text: NIH Molecular Libraries Probe Production Network [MLPCN] NIH Chemical Genomics Center [NCGC] MLPCN Grant: 1 R03 DA031086-01A1 PI Name: Dr. R. Eric Davis NCGC Assay Overview: Diffuse large B-cell lymphoma (DLBCL) is the most common category of non-Hodgkin lymphoma, with ~20,000 new cases per year in the United States. DLBCL should be regarded as a collection of different neoplasms. Microarray gene expression analysis has defined two principal types of DLBCL, named for their similarity to normal B cell stages or activation states: a germinal center B-cell (GCB) type, and an activated B-cell (ABC) type. In ABC-DLBCL, a constitutive high-level activity of the NF-kappaB family of transcription factors has been observed (1) and NF-kappaB target genes are more highly expressed in ABC primary tumors than in GCB tumors. Functional studies have shown a constitutive high-level activity of the IkappaB (inhibitor of kappa-B) kinase (IKK) complex. […] Further analysis of DLBCL primary tumors for NF-kappaB target gene expression imply that although CARD11 is required for constitutive IKK activity in all ABC-DLBCL lines, mutations in CARD11 may be the root cause of IKK activation only in lines or tumors with such mutations. In other words, CARD11 mutations may explain NF-kappaB activation in only 10% of ABC-DLBCL cases. […] This process has been termed 'chronic active BCR signaling' (CABS). The goal of this screen is to find small-molecule inhibitors of the CABS pathway found in ABC-DLBCL lines using a cell-based assay that measures IkappaBalpa stability, which has already been extensively validated in the OCI-Ly3 line (PubChem AID:445; REF: 4). […] The assay uses green (CBG68) and red (CBR) emitting beetle luciferases [Chroma-GloTM developed by Promega Corp.] where the green luciferase is fused to IkappaBalpha and the red luciferase is present in its native state. Both luciferase genes are stably present in the TMD8 human ABC DLBCL cell line, but their expression is under the control of tetracycline-inducible promoters. Following the addition of doxycycline to induce expression of the luciferases, the green luminescence in control cultures rises only slowly because the CBG fusion partner IkappaBalpha is targeted by IKK activity for rapid degradation. In contrast, green luminescence rises rapidly in the presence of proteasome inhibitors or IKK inhibitors. The rise in red luminescence of CBR is not affected by proteasome or IKK inhibitors, and serves as normalization for cell number and nonspecific effects. Compounds were screened as a concentration-titration series that ranged from 46 uM to 3 nM.
NCGC Assay Protocol Summary: Cells were seeded in 1536-well plates at 5000 cells/4uL in IMDM medium containing 0.5% FBS, w/o phenol red, 1% penicillin/streptomycin. Then, 23 nL of compounds or DMSO were delivered to each well using a pin tool. One uL 20ng/ml doxycycline was then dispensed into white solid 1536-well plates and the plates were incubated at 37C/5% C02 in a cell incubator for 4 hrs. Then 4 uL luminescent substrate mix (in-house prepared: 150 mM Tris-Cl, pH 7.6, 3 mM MgCl2, 1% Triton X-100, 5 mM DTT, 0.2 mM CoA, 0.15 mM ATP, 5 mM D-luciferin, final concentrations) was added to each well. The plate was incubated at r.t. for 10-15 min. The plates were measured on a ViewLux plate reader for green luminescence (540/20 nm filter) and red luminescence (618/8 nm filter). The green and red luminescent signals were corrected for red and green luminescence filter overlap using previously determined filter calibration constants (determined using the procedure outlined in the Promega Technical Manual; REF 4). The %Activity was determined from the ratio of corrected green/red luminescent values. MG132 were used as control. […] Red luminescent %Activity was normalized to the difference between red luminesence in basal cells (0%Activity) and zero luminescence (-100% Activity). […]

Potency, inactive:
Cc1ccc(CNC(=O)Cn2cnc3c(NCc4ccccc4)ncnc32)o1
COc1ccc(/C=N/Nc2cc(N3CCOCC3)nc(C)n2)c(OC)c1
CSCc1nnc(NC(=O)c2ccc(S(=O)(=O)N3CCCCC3C)cc2)o1 (centres undefined)
C[C@H]1COC(=O)[C@H](CC(=O)OC(C)(C)C)C/C=C\C[C@@H](CC(=O)N[C@H](CO)Cc2ccccc2)C(=O)N1
CCN1C(=O)[C@@H]2[C@@H](c3ccc(-c4ccc(OC)cc4)c(OC)c3)N3CCC[C@@]3(C(=O)OC)[C@@H]2C1=O
CNS(=O)(=O)c1cccc(C(=O)OCCCC(=O)c2ccccc2)c1
CN[C@H](C(=O)NC[C@H]1O[C@@H](n2cnc3c(N)ncnc32)[C@H](O)[C@@H]1O)[C@@H](C)OCc1ccccc1
Cc1ccc(N2CC(C(=O)N3CCC4(CC3)CC(=O)c3ccccc3O4)CC2=O)cc1C (centres undefined)
CCN1C(=O)[C@@H]2[C@@H](c3ccc(-c4ccccc4)cc3)N3CCCC[C@@]3(C(=O)OC)[C@@H]2C1=O
COc1ccc(-c2cc(=O)oc3cc(OC(C)C(=O)Nc4ccc(CN5CCOCC5)cc4)ccc23)cc1 (centres undefined)
COc1ccc(NC(=O)c2cnc(NS(=O)(=O)c3ccccc3)nc2)cc1
CN(C)C(=O)COC(=O)c1cccc(S(=O)(=O)N2CC3(C)CC2CC(C)(C)C3)c1 (centres undefined)
Cc1cc(C)cc(OCC(=O)Nc2ccc(N3CCOCC3)cc2N2CCOCC2)c1
N#Cc1cccc(NC(=O)C2CCCN(C(=O)c3ccc(Cl)cc3)C2)c1 (centres undefined)
O=S(=O)(NC1CCN(S(=O)(=O)c2ccc3c(c2)OCCO3)CC1)c1c(F)cccc1F
CC1CCC(CN2CCN=C2N(C)C)CC1 (centres undefined)
COc1ccc(-c2csc3ncnc(N4CCN(S(=O)(=O)c5cccc(F)c5)CC4)c23)cc1
CN1C(=O)[C@H]2[C@@H](/C=C/c3ccccc3)N3C(=O)CN(Cc4ccc(-c5ccccc5)cc4)C(=O)[C@@]3(C)[C@H]2C1=O
COc1ccc(CNC(=O)C[C@H]2C[C@H](C(=O)N3CCOCC3)[C@@]3(CCC4CCCC4)c4[nH]c5ccc(Cl)cc5c4CCN3C2=O)cc1OC
CCN(c1ccccc1)S(=O)(=O)c1ccc(C(=O)Nc2ccccc2OC)cc1
O=C(Nc1cc(S(=O)(=O)Nc2ccc(Cl)cc2)ccc1O)c1ccc(F)cc1F
COc1ccc(N2CCN(C(=O)COC(=O)c3cccc(S(=O)(=O)Nc4ccccc4OC)c3)CC2)cc1
CN=C(Nc1cccc(S(=O)(=O)N2CCOCC2)c1)c1ccccc1
Cn1c(CC(=O)NNC(=O)c2ccccc2F)nc2ccccc21
CCN(CC(=O)Nc1ccc(OC)cc1)C(=O)CSCc1ccc(C)cc1
Cc1cccc(N(Cc2ccccc2)C(=O)c2cc(S(=O)(=O)N3CCOCC3)ccc2F)c1
CC(C)(C)OC(=O)C[C@@H]1C/C=C\C[C@@H](CC(=O)N[C@@H](CO)Cc2ccccc2)C(=O)N2CCC[C@H]2COC1=O
CCOCc1c(C(=O)N2CCN(Cc3ccc(Br)s3)CC2)oc2ccccc12
COc1ccccc1-c1sc2ccccc2c1C#CC1(O)CCCCC1
CCN(CC)S(=O)(=O)c1ccc(CNC(=O)CN2C(=O)NC3(CCc4ccccc43)C2=O)cc1 (centres undefined)
O=C(COC(=O)COc1cccc(F)c1)NCC1CCCCC1
CCOC(=O)C1CCCN(C(=O)CSc2nnc3nc(C)cc(C)n23)C1 (centres undefined)
CCCCCCSc1ccc([C@@H]2[C@@H]3C(=O)N(CC)C(=O)[C@@H]3[C@]3(C(=O)OC)CCCCN23)cc1OC
COc1ccc(-c2noc(CCC(=O)N3CCN(c4cccc(C)c4)CC3)n2)cc1
COC(=O)[C@]1(Cc2ccccc2)N[C@H](CN(C)S(=O)(=O)c2ccc(OC(F)(F)F)cc2)[C@@H]2C(=O)N(C)C(=O)[C@@H]21
CCOC(=O)C1CCN(C(=O)CN2C(=O)NC(C)(c3ccc4cc(OC)ccc4c3)C2=O)CC1 (centres undefined)
COc1ccc(S(=O)(=O)N2CCCCCC2)cc1NC(=O)Cc1ccc(OC)c(OC)c1
CC(=O)Nc1ccc(S(=O)(=O)NCCC(=O)N2CCN(c3ccccc3Cl)CC2)cc1
O=S(=O)(NCCCCCCNS(=O)(=O)c1c(F)cccc1F)c1ccc2c(c1)OCCO2
CC(C)N(Cc1nnc(-c2ccccc2Br)o1)C(=O)c1cc(Cl)nc2ccccc12
CCN1C(=O)[C@@H]2[C@@H](c3ccc(-c4cccc(Cl)c4)cc3)N3CCC[C@@]3(C(=O)OC)[C@@H]2C1=O
COc1cc2c(cc1OC)C(c1ccc(C)o1)CC(=O)N2 (centres undefined)
O=C(NCCC(=O)N1O[C@@H]2C=C[C@H]1C2)OCC1c2ccccc2-c2ccccc21
O=C(COC(=O)c1c(Cl)cccc1Cl)Nc1cccc(S(=O)(=O)NC2=NCCCCC2)c1
CCCCN(CC(=O)Nc1cccc(S(=O)(=O)N2CCCC2)c1)Cc1nc2ccccc2c(=O)[nH]1
Cc1ccc(-n2ncc3c2CC(C)(C)CC3NC(=O)Cc2c(C)noc2C)cc1 (centres undefined)
COc1ccc(CNC(=O)C[C@H]2C[C@H](C(=O)N3CCOCC3)[C@@]3(C)c4[nH]c5cc(CCC(=O)N(C)C)ccc5c4CCN3C2=O)cc1OC
CSCCC(NC(=O)c1ccccc1)C(=O)N1CCN(Cc2ccc(Cl)cc2)CC1 (centres undefined)
COc1cc(OC)cc(C(=O)N[C@H](C(=O)NNC(=O)c2ccc(Br)cc2)C(C)C)c1
CC1CCN(c2ccc(-c3ccc(NC(=O)c4ccco4)cc3)nn2)CC1
O=C(NCCC1CCCCN1S(=O)(=O)c1ccc(Cl)cc1)C(=O)NCc1ccco1 (centres undefined)
CCCCC/C=C/C1=CC(=O)C[C@H](c2ccc(Cl)cc2)C1
CN(CC(=O)Nc1ccc(Cl)c(C(F)(F)F)c1)C(=O)CCC(=O)c1ccccc1
COc1ccc(C2CC(=O)Nc3cc(C)c(C)cc32)c(OC)c1OC (centres undefined)
